Reference: PubChem BioAssay (NCATS)
Inconclusive results are not listed. Active and inactive are the calls of the source. Unless noted, the call rests on the fitted dose curve; in most records, active means well fitted curve in the direction sought with a large enough effect; inconclusive means small, poorly fitted or top-dose-only effect, or another doubt; inactive means no such curve, though single readings can be large; an effect the other way counts as inactive or inconclusive.

Key:
C33A = experiment: Primary qHTS to identify gynecologic anti-cancer compounds using libraries of approved drugs and bioactive compounds (AID 1345084); conditions: Gynecologic cancer cell panel viability, ATPlite luminescence, 48 h; series mostly up to 57.5 µM; further: on the % scale 0 is the no-effect control and ±100 the full control effect; nearly all actives have a fitted effect of over 55% in size
Summary of the method: (§1)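 Luminescence from the ATPlite ATP-monitoring reagent indicates viable cell number; lower signal means cytotoxicity. Cells received compound 16 h after seeding and were exposed for 48 h across five concentrations.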

CAOV3 = experiment: as above; conditions: Gynecologic cancer cell panel viability, ATPlite luminescence, 48 h; series mostly up to 57.5 µM
Summary of the method: as §1

CASKI = experiment: as above; conditions: Gynecologic cancer cell panel viability, ATPlite luminescence, 48 h; series mostly up to 57.5 µM
Summary of the method: as §1

Es-2 = experiment: as above; conditions: Gynecologic cancer cell panel viability, ATPlite luminescence, 48 h; series mostly up to 57.5 µM
Summary of the method: as §1

HeLa = experiment: as above; conditions: Gynecologic cancer cell panel viability, ATPlite luminescence, 48 h; series mostly up to 57.5 µM
Summary of the method: as §1

Hek293T = experiment: as above; conditions: Gynecologic cancer cell panel viability, ATPlite luminescence, 48 h, control line for the selectivity index; series mostly up to 57.5 µM
Summary of the method: as §1

JEG-3 = experiment: as above; conditions: Gynecologic cancer cell panel viability, ATPlite luminescence, 48 h; series mostly up to 57.5 µM
Summary of the method: as §1

OV90 = experiment: as above; conditions: Gynecologic cancer cell panel viability, ATPlite luminescence, 48 h; series mostly up to 57.5 µM
Summary of the method: as §1

PA-1 = experiment: as above; conditions: Gynecologic cancer cell panel viability, ATPlite luminescence, 48 h; series mostly up to 57.5 µM
Summary of the method: as §1

SKOV3 = experiment: as above; conditions: Gynecologic cancer cell panel viability, ATPlite luminescence, 48 h; series mostly up to 57.5 µM
Summary of the method: as §1

Tov-21-G = experiment: as above; conditions: Gynecologic cancer cell panel viability, ATPlite luminescence, 48 h; series mostly up to 57.5 µM
Summary of the method: as §1

Tov112D = experiment: as above; conditions: Gynecologic cancer cell panel viability, ATPlite luminescence, 48 h; series mostly up to 57.5 µM
Summary of the method: as §1

[1] = molecular target: Nuclear receptor subfamily 1 group I member 2 (Rattus norvegicus) (UniProt Q9R1A7); experiment: qHTS assay for small molecule activators of the rat pregnane X receptor (rPXR) signaling pathway (AID 651751; call rule not given here; further: 0% is about no effect); conditions: rPXR reporter cells, luciferase (One-Glo), 24 h
Chain of Nuclear receptor subfamily 1 group I member 2 (Rattus norvegicus) (Q9R1A7 whole entry, looked up): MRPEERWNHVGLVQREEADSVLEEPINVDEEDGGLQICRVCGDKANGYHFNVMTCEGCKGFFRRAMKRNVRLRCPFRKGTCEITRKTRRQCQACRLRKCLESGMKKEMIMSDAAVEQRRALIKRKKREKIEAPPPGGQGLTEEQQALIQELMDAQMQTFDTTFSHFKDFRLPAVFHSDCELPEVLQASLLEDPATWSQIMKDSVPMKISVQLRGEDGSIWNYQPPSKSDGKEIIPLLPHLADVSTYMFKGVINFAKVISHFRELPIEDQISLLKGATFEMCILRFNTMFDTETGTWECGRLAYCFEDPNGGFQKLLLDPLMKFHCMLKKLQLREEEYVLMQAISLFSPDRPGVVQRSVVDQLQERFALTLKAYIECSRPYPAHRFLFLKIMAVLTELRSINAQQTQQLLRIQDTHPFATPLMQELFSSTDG

[2] = qHTS assay to identify inhibitors of the type 1 interferon - major histocompatibility complex class I in skeletal muscle: Counter screen cell viability and HiBit confirmation (AID 1347412); conditions: iHSKM muscle cells + IFN-b, HiBiT or CellTiter-Glo, 24 h, at 45.9 µM (top of the series); further: on the % scale 0 is the no-effect control and ±100 the full control effect; nearly all actives have a fitted effect of over 60% in size
Summary of the method: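 Luminescence read-out: Nano-Glo HiBiT lytic signal from C-terminally HiBiT-tagged HLA-B in CRISPR-edited human myoblasts, plus CellTiter Glo ATP as viability counter screen. IFN-beta 4.0 ng/ml; 24 hrs treatment at 37 C, 5% CO2.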

COC1C(CO)OC(n2cnc3c(=O)[nH]cnc32)C1O (stereo not given)
inactive: Potency (C33A) | Potency (CAOV3) | Potency (CASKI) | Potency (Es-2) | Potency (HeLa) | Potency (Hek293T) | Potency (JEG-3) | Potency (OV90) | Potency (PA-1) | Potency (SKOV3) | Potency (Tov-21-G) | Potency (Tov112D)

CC(C)CC(=O)OC1OC=C(CO[C@@H]2O[C@H](CO)[C@@H](O)[C@H](O)[C@H]2O)C2CC(O)C(O)(CO)C12 (stereo not given in full)
inactive: Potency (C33A) | Potency (CAOV3) | Potency (CASKI) | Potency (Es-2) | Potency (HeLa) | Potency (Hek293T) | Potency (JEG-3) | Potency (OV90) | Potency (PA-1) | Potency (SKOV3) | Potency (Tov-21-G) | Potency (Tov112D)

CCc1cccc(CC)c1NC(=O)c1nn(C)c2c1CCc1cnc(Nc3ccc(C(=O)NC4CCN(C)CC4)cc3OC(F)(F)F)nc1-2
inactive: Potency (C33A) | Potency (CAOV3) | Potency (CASKI) | Potency (Es-2) | Potency (HeLa) | Potency (Hek293T) | Potency (JEG-3) | Potency (OV90) | Potency (PA-1) | Potency (SKOV3) | Potency (Tov-21-G) | Potency (Tov112D)

C[C@@H]1C(=O)OC[C@H]2C(C(=O)O)=C[C@@H]3CC(C)(C)C[C@]312
inactive: Potency (C33A) | Potency (CAOV3) | Potency (CASKI) | Potency (Es-2) | Potency (HeLa) | Potency (Hek293T) | Potency (JEG-3) | Potency (OV90) | Potency (PA-1) | Potency (SKOV3) | Potency (Tov112D)

CC(=O)O[C@@H]1CC(C)=C2[C@H]1[C@H](C)CC[C@H]2/C=C(\C)C(=O)O
inactive: Potency (C33A) | Potency (CAOV3) | Potency (CASKI) | Potency (Es-2) | Potency (HeLa) | Potency (Hek293T) | Potency (JEG-3) | Potency (OV90) | Potency (PA-1) | Potency (SKOV3) | Potency (Tov-21-G) | Potency (Tov112D) | max response [1] -4.19%

COc1cc2ncnc(Nc3ccc(O)cc3)c2cc1OC
inactive: Potency (C33A) | Potency (CAOV3) | Potency (CASKI) | Potency (Es-2) | Potency (HeLa) | Potency (Hek293T) | Potency (JEG-3) | Potency (OV90) | Potency (PA-1) | Potency (SKOV3) | Potency (Tov112D)

CO[C@H]1/C=C\O[C@@]2(C)Oc3c(C)c(O)c4c(O)c(c5c(nc6cc(C)ccn65)c4c3C2=O)NC(=O)/C(C)=C\C=C/[C@H](C)[C@H](O)[C@@H](C)[C@@H](O)[C@@H](C)[C@H](OC(C)=O)[C@@H]1C
inactive: Potency (C33A) | Potency (CAOV3) | Potency (CASKI) | Potency (Es-2) | Potency (HeLa) | Potency (Hek293T) | Potency (JEG-3) | Potency (OV90) | Potency (PA-1) | Potency (SKOV3) | Potency (Tov-21-G) | Potency (Tov112D)

C[C@@H]1O[C@@H](O[C@@H]2[C@@H](O)[C@@H](O[C@]3(CO)O[C@H](CO)[C@@H](O)[C@@H]3OC(=O)/C=C/c3ccc(O)cc3)O[C@H](CO)[C@H]2OC(=O)/C=C/c2ccc(O)cc2)[C@H](O)[C@H](O)[C@H]1O[C@@H]1O[C@@H](C)[C@H](O[C@@H]2OC[C@](O)(CO)[C@H]2O)[C@@H](O)[C@H]1O
inactive: activity change, negative = cytotoxicity (C33A) 8.98% [at 11.6 µM] | activity change, negative = cytotoxicity (CAOV3) 0.132% [at 11.6 µM] | activity change, negative = cytotoxicity (CASKI) 12.2% [at 11.6 µM] | activity change, negative = cytotoxicity (Es-2) -1.87% [at 11.6 µM] | activity change, negative = cytotoxicity (HeLa) 10.7% [at 11.6 µM] | activity change, negative = cytotoxicity (Hek293T) -1.85% [at 11.6 µM] | activity change, negative = cytotoxicity (JEG-3) 3.39% [at 11.6 µM] | activity change, negative = cytotoxicity (OV90) -2.82% [at 11.6 µM] | activity change, negative = cytotoxicity (PA-1) 32.6% [at 11.6 µM] | activity change, negative = cytotoxicity (Tov-21-G) 7.09% [at 11.6 µM] | activity change, negative = cytotoxicity (Tov112D) 12.6% [at 11.6 µM]

C[C@H](C/C=C/C(C)(C)O)[C@H]1CC[C@@]2(C)[C@@H]3[C@@H](O[C@@H]4O[C@H](CO)[C@@H](O)[C@H](O)[C@H]4O)C=C4C(CC[C@H](O)C4(C)C)[C@]3(C=O)CC[C@]12C (stereo not given in full)
inactive: Potency (C33A) | Potency (CAOV3) | Potency (CASKI) | Potency (Es-2) | Potency (HeLa) | Potency (Hek293T) | Potency (JEG-3) | Potency (OV90) | Potency (PA-1) | Potency (Tov-21-G) | Potency (Tov112D)

CNC12CC3C[C@@](C)(C1)C[C@](C)(C3)C2
inactive: Potency (C33A) | Potency (CAOV3) | Potency (CASKI) | Potency (Es-2) | Potency (HeLa) | Potency (Hek293T) | Potency (JEG-3) | Potency (OV90) | Potency (PA-1) | Potency (SKOV3) | Potency (Tov-21-G) | Potency (Tov112D)

CC(=O)O[C@H]1CC[C@@]2(C)C(CC[C@@H](C)[C@]23Cc2c(O)cc4c(c2O3)CN([C@@H](CCC(=O)O)C(=O)O)C4=O)C1(C)C (stereo not given in full)
inactive: Potency (C33A) | Potency (CAOV3) | Potency (CASKI) | Potency (Es-2) | Potency (HeLa) | Potency (Hek293T) | Potency (JEG-3) | Potency (OV90) | Potency (PA-1) | Potency (SKOV3) | Potency (Tov-21-G) | Potency (Tov112D)

C[C@@H]1CCN(C(=O)N2CCCC2)C[C@@H]1N(C)c1ncnc2[nH]ccc12
inactive: Potency (C33A) | Potency (CAOV3) | Potency (CASKI) | Potency (Es-2) | Potency (HeLa) | Potency (Hek293T) | Potency (JEG-3) | Potency (OV90) | Potency (PA-1) | Potency (SKOV3) | Potency (Tov112D)

C=C(C(=O)O)[C@@H]1CC[C@@]2(C)CC[C@H](O)[C@@]2(C(C)=O)C1
inactive: Potency (C33A) | Potency (CAOV3) | Potency (CASKI) | Potency (Es-2) | Potency (HeLa) | Potency (Hek293T) | Potency (JEG-3) | Potency (OV90) | Potency (PA-1) | Potency (Tov-21-G) | Potency (Tov112D)

Cc1ccc(-c2ccc3c(ccc4sc5c(c43)NC[C@@H](C)NC5=O)n2)cn1
inactive: Potency (C33A) | Potency (CAOV3) | Potency (CASKI) | Potency (Es-2) | Potency (HeLa) | Potency (Hek293T) | Potency (JEG-3) | Potency (OV90) | Potency (PA-1) | Potency (SKOV3) | Potency (Tov-21-G) | Potency (Tov112D) | activity change, negative = inhibition ([2]; HiBiT) -1.05% | activity change, negative = inhibition ([2]; Viability) 10.5%
